Consider eight molecules from PubChem BioAssay (NCI).

Common to all, as to test: NCI-60 one-dose screen, 48 h (100 = growth as untreated, 0 = no growth, -100 = all killed)
Common to all, as to conditions: 10 µM

Test [1] has as its system SR leukemia.
Test [2] has as its system RPMI-8226 leukemia.
Test [3] relates to OVCAR-8 ovarian.
For test [4], the system named is OVCAR-5 ovarian.
Test [5] deals with OVCAR-4 ovarian.
Test [6] has as its system SK-OV-3 ovarian.
In test [7] the test system is IGROV1 ovarian.
Test [8] deals with OVCAR-3 ovarian.
The subject of test [9] is HS 578T breast.
Test [10] relates to NCI/ADR-RES ovarian.
The test system of test [11] is T-47D breast.
The test system of test [12] is BT-549 breast.
The subject of test [13] is MDA-MB-435 melanoma.
Test [14] has as its system SW-620 colon.
The test system of test [15] is MCF7 breast.
The test system of test [16] is HCT-116 colon.
The subject of test [17] is HCC-2998 colon.
Test [18] relates to KM12 colon.

About 83,000 compounds went through this panel and 20% of them were active in at least one assay; those are over-represented in the sample as a whole.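 Cell lines were cultured in 96-well plates, exposed to a single compound concentration, and assessed for percent growth 48 hours later.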 Unmarked numbers belong to inactive results. Activity calls are given as the source filed them. The calls were made as follows: active = growth percent below 10; inactive = the rest.

`CCOC(=O)c1sc(Nc2ncccn2)nc1-c1ccccn1`: the growth is 62.7% in test [1]; 92% in test [2]; 85.7% in [3]; 93.1% in test [4]; 42% in [5]; 76.4% in test [6]. For the same molecule, the growth was 87.4% in test [7]; 82.3% in test [8]; 105% in test [9]; 68.6% in test [10]; 41.8% in test [11]; 89.2% in test [12]. For the same molecule, the growth is 103% in test [13]; 95.6% in [14]; 7.18% (active) in test [15]; 74.2% in [16]; 80.7% in test [17]; 83% in test [18].
For the molecule `COc1ccc(-c2nnc(N3CCN(C(=O)CN4CCN(c5ccc(Cl)cc5)CC4)CC3)nc2-c2ccc(OC)cc2)cc1`, the growth in test [1] is 54.2%; in [2] it was -44.9% (active); in test [3], 66.1%; in test [4], 114%; in test [5] it was 61.5%; in test [6], 102%. The growth in test [7] was 62.7%; in test [8], 73.1%; in test [9] it was 72.2%; in [10], 81.8%; in test [11] it was 38.2%; in test [12] it was 59%. The growth in test [13] was 68%; in test [14], 69.3%; in test [15], 37.1%; in [16], 34.1%; in test [17] it was 75.2%; in [18], 50.5%.
With `Cc1nc(Nc2nc3ccccc3o2)nc(-c2cccc([N+](=O)[O-])c2)c1C(=O)Nc1ccc(F)c(Cl)c1`, the growth in [1] was -8.33% (active); in test [2] it was -41.4% (active); in [3], 6.5% (active); in test [4] it was 33%; in test [5], 16%; in test [6], 10%. The growth was 40.3% in [7]; 6.94% (active) in test [8]; 4.55% (active) in [9]; 3.88% (active) in test [10]; 5.31% (active) in test [11]; 19.4% in test [12]. Moreover, the growth in test [13] was 8.91% (active); in test [14] it was 9.75% (active); in test [15], 3.7% (active); in [16] it was 6.76% (active); in test [17], -25.6% (active); in test [18] it was -14.6% (active).
With `Cc1ccc2nc(-c3ccc(OCC(=O)N=Nc4c(O)[nH]c5ccccc45)cc3)[nH]c2c1`, the growth in [1] was -17.5% (active); in test [2], 25.7%; in test [3], 18.5%; in [4], 104%; in test [5], 11.6%; in test [6], 99.5%. Further, the growth in test [7] is 85.8%; in test [8], 26.5%; in test [9], 91.5%; in test [10] it was 89.9%; in [11], 38.4%; in test [12], 109%. The growth in test [13] was 64.3%; in [14] it was 6.51% (active); in test [15] it was -24.7% (active); in test [16], -20.5% (active); in test [17], 59.7%; in test [18], 1.59% (active).
As to `O=C(NC1CCN(Cc2ccccc2)CC1)c1cc(-c2ccncc2)nc2ccc(Cl)cc12`, the growth in test [1] was 8.12% (active); in test [2], 21.9%; in [3], 18.4%; in [4] it was 75.3%; in [5] it was 27.6%; in [6] it was 53.1%. Moreover, the growth in test [7] was 32.3%; in test [8] it was 15.5%; in [9], 59.9%; in [10] it was 11.2%; in test [11], 29.8%; in [12], 35.4%. For the same molecule, the growth in test [13] is 28%; in test [14], 23.5%; in test [15] it was 17.7%; in [16], 9.97% (active); in test [17], 44.4%; in test [18], 26.1%.
As to `COc1ccc(-c2nnc(COc3ccc(NC(=O)Nc4ccccc4)cc3F)o2)cc1`, the growth in test [1] was 36.1%; in test [2], 51.3%; in [3] it was 96.1%; in test [4], 114%; in [5], 75.7%; in test [6], 99.1%. Moreover, the growth in test [7] was 99.2%; in test [8], 2.7% (active); in test [9], 82%; in test [10] it was 97.4%; in test [11], 62.1%; in [12], 79.6%. The growth in test [13] was 92.3%; in [14], 102%; in [15] it was 90.3%; in [16], 69.8%; in test [17], 103%; in test [18], 68.5%.
As for `CCOC(=O)c1cc2c(n1Cc1cc(OC)cc(OC)c1)-c1oncc1CC2`, the growth in test [1] was 18%; in test [2] it was 39.5%; in [3] it was 26.8%; in [4], 49%; in test [5], 48.9%; in test [6], 5.06% (active). In addition, the growth in test [7] was 14.3%; in [8], -51.2% (active); in test [9], -1.17% (active); in test [10], 0.862% (active); in test [11], 54.8%; in [12] it was 39.5%. Also, the growth in test [13] was -37% (active); in [14], 34.9%; in [15], 16.6%; in test [16], 14.2%; in test [17] it was 19.4%; in test [18], 19.5%.
As to `CC(C)/C=N/NC(N)=S`, the growth was 51.9% in test [1]; 60.4% in test [2]; 62.9% in [3]; 78.7% in [4]; 46.1% in test [5]; 110% in test [6]. Moreover, the growth was 34% in [7]; 53% in test [8]; 90.7% in [9]; 75% in test [10]; 45.6% in [11]; 105% in test [12]. The growth in test [13] was 86.4%; in test [14] it was 76.4%; in [15] it was 8.48% (active); in [16], 8.16% (active); in [17], 96.4%; in test [18], 112%.
